The nature of assay [1]: ATG_E_Box_CIS: Attagene CIS-FACTORIAL HepG2 Assay for human Enhancer Box (E-box) (AID 2282936). The settings on record: HepG2 E-box cis-reporter transcription, actives raise or lower the signal. The gist of the method:
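DMSO served as negative control and baseline for bidirectional fitting. Human hepatoma HepG2 cells, transiently transfected with cis-reporter constructs, were dosed 24 h; reporter mRNA read by RT-PCR and capillary electrophoresis.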

Assay [2] can be described thus: ATG_M_61_CIS: Attagene CIS-FACTORIAL HepG2 Assay for M61 Transcription Factor (Internal Marker) (AID 2282937). The settings on record: HepG2 Attagene CIS-FACTORIAL M61 internal marker reporter; actives raise or lower the signal. The gist of the method:
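HepG2 cells transiently transfected with multiplexed cis-promoter reporter units reporting endogenous transcription factor activity, measured 24 h after dosing. Reporter mRNA quantified by RT-PCR and capillary electrophoresis; bidirectional fit against DMSO baseline.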

Assay [3] in a line: ATG_EGR_CIS: Attagene CIS-FACTORIAL HepG2 Assay for human Early Growth Response 1 (EGR1) (AID 2282938). Particulars: HepG2 Attagene CIS-FACTORIAL EGR reporter mRNA; actives raise or lower the signal. A digest of the protocol:
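HepG2 cells transiently transfected with cis-element-driven multiplexed reporter units, dosed for 24 h. EGR1-element reporter mRNA quantified by RT-PCR, 6-FAM labelling, HpaI digestion and capillary electrophoresis; bidirectional fit versus DMSO.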

Assay [4] can be described thus: ATG_M_19_CIS: Attagene CIS-FACTORIAL HepG2 Assay for M19 Transcription Factor (Internal Marker) (AID 2282939). Particulars: HepG2 Attagene CIS-FACTORIAL M19 internal marker reporter; actives raise or lower the signal. A digest of the protocol: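 Chemical-treated HepG2 (24 h) with MRTU constructs; reporter transcripts detected by fluorescent RT-PCR fragment analysis on capillary electrophoresis. Internal background marker, DMSO as baseline.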

Assay [5] in a line: ATG_ERE_CIS: Attagene CIS-FACTORIAL HepG2 Assay for Estrogen Response Element (ERE) (AID 2282940). The settings on record: HepG2 ERE cis-reporter, Attagene RNA transcript; actives raise or lower the signal. The gist of the method: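 Human liver cells (HepG2) bearing transiently transfected, promoter-regulated reporter units were exposed 24 h. Reporter mRNA induction was detected by capillary electrophoresis of labelled RT-PCR products and fitted bidirectionally to DMSO.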

A short description of assay [6]: ATG_Ets_CIS: Attagene CIS-FACTORIAL HepG2 Assay for human Erythroblast Transformation Specific (ETS) (AID 2282941). Particulars: HepG2 ETS cis-reporter transcription, actives raise or lower the signal. The gist of the method:
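Human HepG2 hepatoma cells were transiently transfected with promoter-driven reporter constructs and treated for 24 hours. Reporter transcripts were quantified by RT-PCR with fluorescent primer extension; bidirectional curve fitting used DMSO as reference.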

The nature of assay [7]: ATG_FoxO_CIS: Attagene CIS-FACTORIAL HepG2 Assay for human Forkhead box O (FoxO) (AID 2282943). The settings on record: HepG2 Attagene cis-reporter, FoxO element, mRNA; actives raise or lower the signal. A digest of the protocol:
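Endogenous transcription factor activity read from multiplexed cis-promoter reporter transcripts in transiently transfected HepG2, 24 h after dosing. Reporter RNA measured via RT-PCR plus capillary electrophoresis of FAM-labeled products; gain or loss relative to DMSO.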

Assay [8] can be described thus: ATG_GATA_CIS: Attagene CIS-FACTORIAL HepG2 Assay for human GATA Binding Protein (AID 2282944). Particulars: HepG2 GATA cis-element reporter, Attagene multiplex mRNA; actives raise or lower the signal. A digest of the protocol:
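Transfected cis-reporter HepG2 cells were treated with chemicals for 24 hours. Total RNA was then converted to cDNA, amplified with reporter-specific primers and analysed by fluorescent capillary electrophoresis, using DMSO-treated wells as baseline.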

A short description of assay [9]: ATG_GLI_CIS: Attagene CIS-FACTORIAL HepG2 Assay for human Zinc Finger Protein GLI1 (AID 2282945). Particulars: HepG2, Attagene cis-factorial reporter mRNA, GLI element; actives raise or lower the signal. A digest of the protocol:
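Bidirectional curve fits relative to DMSO, using reporter mRNA levels from RT-PCR plus capillary electrophoresis. Cells were HepG2 transiently carrying cis-regulated reporter constructs, harvested 24 h after dosing.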

A short description of assay [10]: ATG_GRE_CIS: Attagene CIS-FACTORIAL HepG2 Assay for human Glucocorticoid Response Elements (GRE) (AID 2282947). The settings on record: HepG2 GRE cis-reporter, Attagene multiplex mRNA; actives raise or lower the signal. A digest of the protocol:
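Assay uses human hepatoma HepG2 cells transfected with cis-promoter reporter units, exposed 24 h. mRNA from reporters detected by RT-PCR plus capillary electrophoresis; DMSO serves as negative control and baseline.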

The nature of assay [11]: ATG_ISRE_CIS: Attagene CIS-FACTORIAL HepG2 Assay for human Interferon Regulatory Factor 1 (IRF1) binding to an Interferon-Stimulated Response Element (ISRE) (AID 2282948). Particulars: HepG2 ISRE cis-reporter (Attagene), mRNA transcription readout; actives raise or lower the signal. The gist of the method:
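Cell-based cis-reporter assay; HepG2; 24 h exposure; reporter mRNA by RT-PCR plus capillary electrophoresis fluorescence; activity in either direction scored relative to DMSO.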

Assay [12] in a line: ATG_M_32_CIS: Attagene CIS-FACTORIAL HepG2 Assay for M32 Transcription Factor (Internal Marker) (AID 2282949).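 Further: background control marker of the multiplexed CIS panel rather than a real target.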 Particulars: HepG2 Attagene cis-factorial M32 reporter, mRNA; actives raise or lower the signal. The gist of the method:
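Following 24 h chemical exposure of HepG2 cells transiently expressing cis-promoter reporter constructs, reporter transcript levels were determined by RT-PCR with fluorescent labelling and capillary electrophoresis, then fitted bidirectionally against DMSO.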

A short description of assay [13]: ATG_M_06_CIS: Attagene CIS-FACTORIAL HepG2 Assay for M06 Transcription Factor (Internal Marker) (AID 2282950). Particulars: HepG2 Attagene CIS-FACTORIAL M06 internal marker reporter; actives raise or lower the signal. The gist of the method: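 Cells (HepG2, transiently carrying cis-driven reporter units) receive chemical for 24 h before RNA isolation. Reporter cDNA is PCR-amplified, FAM-labelled by primer extension, HpaI-digested and sized on a capillary analyser.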

For assay [14], the target named is Hypoxia-inducible factor 1-alpha (Homo sapiens) (UniProt Q16665). Briefly: ATG_HIF1a_CIS: Attagene CIS-FACTORIAL HepG2 Assay for human Hypoxia Inducible Factor 1 (HIF1A) (AID 2282951). Particulars: HepG2 Attagene cis-factorial HIF1a reporter transcription; actives raise or lower the signal. The gist of the method:
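HepG2 cells transiently transfected with multiple cis-regulated reporter transcription units measure endogenous transcription factor activity. After 24 h exposure, reporter mRNA is quantified by RT-PCR with 6-FAM labelling, HpaI digestion and capillary electrophoresis. Bidirectional fitting against DMSO.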

For assay [15], the target named is Hepatocyte nuclear factor 6 (Homo sapiens) (UniProt Q9UBC0). Description: ATG_HNF6_CIS: Attagene CIS-FACTORIAL HepG2 Assay for human Hepatocyte Nuclear Factor 6 (HNF6) (AID 2282952). Particulars: HepG2 Attagene cis-factorial HNF6 reporter transcription; actives raise or lower the signal. The gist of the method: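 HepG2 cells transiently transfected with cis-element-driven multiplexed reporter units measuring endogenous transcription factor activity. After 24 h exposure, reporter mRNA quantified by RT-PCR, FAM-labelled fragments and capillary electrophoresis; bidirectional fitting versus DMSO.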

For assay [16], the target named is Heat shock factor protein 1 (Homo sapiens) (UniProt Q00613). Description: ATG_HSE_CIS: Attagene CIS-FACTORIAL HepG2 Assay for human Heat Shock Transcription Factor 1 (HSE) (AID 2282953). The settings on record: HepG2 HSE cis-reporter, Attagene RNA transcription; actives raise or lower the signal. The gist of the method:
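Liver-derived HepG2 cells carry transiently introduced multiple reporter units governed by cis promoters. Reporter RNA measured 24 h post-dose through reverse transcription, PCR amplification, fluorescent labelling and capillary electrophoresis, normalised to DMSO.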

Assay [17] in a line: ATG_MRE_CIS: Attagene CIS-FACTORIAL HepG2 Assay for human Metal Responsive Element (MRE) (AID 2282954). The settings on record: HepG2 MRE cis-reporter transcription, Attagene multiplex; actives raise or lower the signal. A digest of the protocol:
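After a 24 h chemical exposure, transiently transfected HepG2 cells yield RNA whose reporter sequences are amplified, FAM-labelled and sized by capillary electrophoresis. Curves are fitted bidirectionally relative to DMSO.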

A short description of assay [18]: ATG_PBREM_CIS: Attagene CIS-FACTORIAL HepG2 Assay for human Phenobarbital-responsive Enhancer Module (PBREM) (AID 2282955). The settings on record: HepG2 PBREM cis-reporter, Attagene multiplexed transcription; actives raise or lower the signal. The gist of the method: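 HepG2 cells transiently transfected with multiple cis-regulated reporter units measure endogenous transcription factor activity; 24 h compound exposure. Reporter mRNA quantified by RT-PCR, fluorescent labelling, HpaI digestion and capillary electrophoresis; bidirectional fit versus DMSO.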

Assay [19] deals with Hepatocyte nuclear factor 3-beta (Homo sapiens) (UniProt Q9Y261). Briefly: ATG_FoxA2_CIS: Attagene CIS-FACTORIAL HepG2 Assay for human Forkhead box A2 (FOXA2) (AID 2282942). The settings on record: HepG2 cis-reporter transcription factor activity, 24 h; actives raise or lower the signal. A digest of the protocol: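 HepG2 transiently transfected with a multiplexed cis-promoter reporter library read endogenous FOXA2 activity. After 24 h compound exposure, reporter mRNA was quantified by RT-PCR, HpaI digestion and capillary electrophoresis. Bidirectional fit against DMSO.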

Assay [20] has as its target Bile acid receptor (Homo sapiens) (UniProt Q96RI1). Description: ATG_IR1_CIS: Attagene CIS-FACTORIAL HepG2 Assay for human Nuclear Receptor Subfamily 1 Group H Member 4 (NR1H4), IR1 submotif (AID 2282946). The settings on record: IR1 reporter transcription, actives raise or lower the signal. The gist of the method:
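Cells (human HepG2) carry transiently transfected cis-promoter reporter transcription units. Compounds are incubated 24 h, total RNA is reverse-transcribed and amplified, and labelled fragments are resolved by capillary electrophoresis. Curves use DMSO as baseline.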

Consider seven compounds from PubChem BioAssay (EPA / NIEHS).

Molecules are shown by their SMILES. The source made the active and inactive calls. How the source made its calls: active means hit-call score of the fitted dose curve at least 0.9, where 1 is the maximum; inactive means score below 0.9.

Hypoxia-inducible factor 1-alpha (Homo sapiens), sequence (Q16665 whole entry, looked up): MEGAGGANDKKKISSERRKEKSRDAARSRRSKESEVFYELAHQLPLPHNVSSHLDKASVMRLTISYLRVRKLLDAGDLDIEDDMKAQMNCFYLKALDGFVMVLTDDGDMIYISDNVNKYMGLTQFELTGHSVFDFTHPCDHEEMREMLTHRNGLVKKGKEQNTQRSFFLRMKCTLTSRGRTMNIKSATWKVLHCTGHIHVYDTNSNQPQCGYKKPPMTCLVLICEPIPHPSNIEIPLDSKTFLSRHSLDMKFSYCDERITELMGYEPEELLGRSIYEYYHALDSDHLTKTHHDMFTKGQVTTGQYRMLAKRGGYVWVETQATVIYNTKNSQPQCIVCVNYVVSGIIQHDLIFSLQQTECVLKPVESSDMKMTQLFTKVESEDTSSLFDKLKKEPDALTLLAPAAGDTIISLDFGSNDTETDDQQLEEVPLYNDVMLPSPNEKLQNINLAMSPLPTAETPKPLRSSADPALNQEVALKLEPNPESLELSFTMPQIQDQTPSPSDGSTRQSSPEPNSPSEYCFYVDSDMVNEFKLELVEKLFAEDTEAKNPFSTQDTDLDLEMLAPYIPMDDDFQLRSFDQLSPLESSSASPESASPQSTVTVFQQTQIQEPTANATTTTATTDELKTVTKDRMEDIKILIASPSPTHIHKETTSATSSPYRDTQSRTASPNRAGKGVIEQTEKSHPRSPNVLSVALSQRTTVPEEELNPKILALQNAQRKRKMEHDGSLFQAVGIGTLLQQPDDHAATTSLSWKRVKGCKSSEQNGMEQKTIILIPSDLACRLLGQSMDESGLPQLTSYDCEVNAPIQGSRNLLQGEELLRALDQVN
Hepatocyte nuclear factor 3-beta (Homo sapiens), sequence (Q9Y261 whole entry, looked up): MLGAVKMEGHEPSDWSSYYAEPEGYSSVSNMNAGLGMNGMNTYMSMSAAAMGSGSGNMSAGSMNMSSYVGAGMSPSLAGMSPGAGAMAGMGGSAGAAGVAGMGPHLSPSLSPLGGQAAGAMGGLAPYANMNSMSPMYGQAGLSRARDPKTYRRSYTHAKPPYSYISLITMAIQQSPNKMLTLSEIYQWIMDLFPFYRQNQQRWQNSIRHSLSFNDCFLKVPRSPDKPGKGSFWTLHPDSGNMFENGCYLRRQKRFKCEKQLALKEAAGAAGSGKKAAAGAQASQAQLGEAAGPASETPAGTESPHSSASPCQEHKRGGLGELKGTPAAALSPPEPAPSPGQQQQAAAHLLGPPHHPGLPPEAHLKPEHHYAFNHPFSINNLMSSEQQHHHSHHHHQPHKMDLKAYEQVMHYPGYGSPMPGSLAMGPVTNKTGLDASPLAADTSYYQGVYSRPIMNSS
Hepatocyte nuclear factor 6 (Homo sapiens), sequence (Q9UBC0 whole entry, looked up, the tested form may be a part): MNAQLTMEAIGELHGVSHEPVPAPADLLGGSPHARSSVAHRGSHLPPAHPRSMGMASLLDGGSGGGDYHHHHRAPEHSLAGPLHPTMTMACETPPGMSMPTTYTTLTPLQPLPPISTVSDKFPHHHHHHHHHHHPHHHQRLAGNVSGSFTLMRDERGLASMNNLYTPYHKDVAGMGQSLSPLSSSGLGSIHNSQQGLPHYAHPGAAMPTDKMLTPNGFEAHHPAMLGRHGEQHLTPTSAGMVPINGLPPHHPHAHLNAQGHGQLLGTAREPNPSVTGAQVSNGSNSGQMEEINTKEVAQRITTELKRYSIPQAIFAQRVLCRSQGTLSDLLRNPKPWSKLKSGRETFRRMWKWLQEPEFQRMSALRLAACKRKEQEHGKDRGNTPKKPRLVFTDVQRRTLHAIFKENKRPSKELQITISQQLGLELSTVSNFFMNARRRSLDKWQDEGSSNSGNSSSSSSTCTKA
Bile acid receptor (Homo sapiens), sequence (Q96RI1 whole entry, looked up, the tested form may be a part): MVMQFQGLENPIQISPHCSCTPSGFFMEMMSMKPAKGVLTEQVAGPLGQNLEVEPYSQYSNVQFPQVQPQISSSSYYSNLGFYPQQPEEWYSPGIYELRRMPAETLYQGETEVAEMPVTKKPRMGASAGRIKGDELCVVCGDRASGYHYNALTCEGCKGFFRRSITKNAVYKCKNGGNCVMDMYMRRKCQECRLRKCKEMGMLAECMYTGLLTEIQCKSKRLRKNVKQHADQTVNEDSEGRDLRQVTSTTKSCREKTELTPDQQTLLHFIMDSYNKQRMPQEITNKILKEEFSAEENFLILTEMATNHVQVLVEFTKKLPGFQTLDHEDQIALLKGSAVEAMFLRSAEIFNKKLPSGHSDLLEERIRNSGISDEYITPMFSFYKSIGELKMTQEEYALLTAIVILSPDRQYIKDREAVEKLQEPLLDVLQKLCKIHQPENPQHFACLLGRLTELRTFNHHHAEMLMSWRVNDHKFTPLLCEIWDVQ
Heat shock factor protein 1 (Homo sapiens), sequence (Q00613 whole entry, looked up): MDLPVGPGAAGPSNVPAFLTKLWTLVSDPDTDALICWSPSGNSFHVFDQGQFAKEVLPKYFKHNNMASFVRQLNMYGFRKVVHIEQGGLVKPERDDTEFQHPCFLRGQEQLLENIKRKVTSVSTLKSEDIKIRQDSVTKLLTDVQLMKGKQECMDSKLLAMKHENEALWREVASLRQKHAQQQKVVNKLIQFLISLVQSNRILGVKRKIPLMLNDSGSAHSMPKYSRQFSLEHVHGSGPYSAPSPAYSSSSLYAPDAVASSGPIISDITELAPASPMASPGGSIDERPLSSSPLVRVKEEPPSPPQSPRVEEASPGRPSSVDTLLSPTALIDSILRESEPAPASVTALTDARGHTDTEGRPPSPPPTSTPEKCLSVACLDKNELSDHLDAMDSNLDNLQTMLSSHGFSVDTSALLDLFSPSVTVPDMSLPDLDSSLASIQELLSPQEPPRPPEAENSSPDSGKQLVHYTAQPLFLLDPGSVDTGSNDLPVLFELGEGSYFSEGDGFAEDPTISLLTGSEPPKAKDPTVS

For `CCCCC/C=C\CCC=O`, the result in assay [1], in [2], in assay [3], in assay [4], in [5] and in assay [6] was inactive. In addition, the call in [7], in assay [8], in assay [9], in assay [10], in [11] and in assay [12] was inactive. In addition, the outcome in assay [13], in assay [14], in assay [15], in [16], in assay [17] and in assay [18] was inactive.
`COC(=O)c1c(C)cc(O)c(C)c1O`: the outcome in assay [1], in assay [2], in assay [3], in [4], in assay [5] and in assay [6] was inactive. The outcome in assay [19], in assay [8], in [9], in assay [11], in assay [12] and in [13] was inactive. Further, the compound was classed as inactive in [14], in assay [15], in assay [16], in [17] and in assay [18].
For the compound `CCOC(=O)[C@H](C)O`, the outcome in [1], in assay [2], in [3], in assay [4], in assay [5] and in [6] was inactive. The call in assay [7], in assay [8], in assay [9], in [20], in [10] and in [11] was inactive. Moreover, the compound was called inactive in [12], in assay [13], in [14], in assay [15], in assay [17] and in [18].
`ON(Cc1ccccc1)Cc1ccccc1`: the result in assay [1], in assay [2], in [3], in [4], in [5] and in assay [6] was inactive. The outcome in assay [7], in assay [8], in assay [9], in assay [10], in assay [11] and in [12] was inactive. The call in [13], in [14], in [15], in assay [17] and in assay [18] was inactive.
For the compound `Cc1ccc(N/N=c2\c(=O)cc/c(=N/Nc3ccc(S(=O)(=O)O)cc3)c2=O)c(C)c1`, the result in [1], in assay [2], in assay [3], in [4], in assay [6] and in [19] was inactive. For the same compound, the result in assay [9], in assay [20], in assay [11], in assay [12], in assay [13] and in assay [14] was inactive. In addition, the compound was called inactive in assay [15], in assay [16], in assay [17] and in [18]. For the same compound, the AC50 (as a rule, the concentration giving half of the maximal activity seen) in [5] was 100 µM (active).
Consider `CC(C)=CCC/C(C)=C\C#N`, for which the result in [1], in assay [2], in [3], in assay [4], in [5] and in [6] was inactive. In addition, the call in assay [19], in assay [20], in assay [10], in assay [11], in [12] and in [13] was inactive. Moreover, the result in [14], in [15], in [16], in [17] and in assay [18] was inactive.
As for `CC(=O)[C@@]1(O)CC[C@H]2[C@@H]3C[C@H](C)C4=CC(=O)C=C[C@]4(C)[C@@]3(F)[C@@H](O)C[C@@]21C`, the outcome in assay [1], in assay [2], in assay [3], in [4], in [5] and in assay [6] was inactive. The compound was called inactive in assay [7], in [8], in assay [9], in [20], in assay [11] and in assay [12]. In addition, the call in assay [14], in [15], in assay [16], in assay [17] and in assay [18] was inactive. Further, in assay [10], the concentration at half-maximal activity (AC50) is 0.0821 µM (active).
